Data published in PubChem BioAssay (Tox21).
“And” between values parts separate entries of the source, which are not always exact repeats. Identical values can stand only once. Inconclusive results are not listed. A call without a number means that no potency is given here. Some compounds were tested as several samples or in several runs, with calls that do not always agree. The source made the active and inactive calls. Unless noted, calls come from the whole dose curve; as a rule, active = well fitted curve in the direction sought with a large enough effect in the repeat runs; inconclusive = weak or mixed curves; inactive = no such curve, though single readings can be large; an effect the other way counts as inactive or inconclusive.

Tests used:
[1] = biological target: Retinoic acid receptor RXR-alpha (Homo sapiens) (UniProt P19793); test: qHTS assay to identify small molecule agonists of the RXR signaling pathway (AID 1159527; calls by dose curve; note: nearly all actives have a fitted effect of over 35% in size; note: potency is the fitted concentration of half-maximal effect)
Sequence of Retinoic acid receptor RXR-alpha (Homo sapiens) (P19793 whole entry, looked up): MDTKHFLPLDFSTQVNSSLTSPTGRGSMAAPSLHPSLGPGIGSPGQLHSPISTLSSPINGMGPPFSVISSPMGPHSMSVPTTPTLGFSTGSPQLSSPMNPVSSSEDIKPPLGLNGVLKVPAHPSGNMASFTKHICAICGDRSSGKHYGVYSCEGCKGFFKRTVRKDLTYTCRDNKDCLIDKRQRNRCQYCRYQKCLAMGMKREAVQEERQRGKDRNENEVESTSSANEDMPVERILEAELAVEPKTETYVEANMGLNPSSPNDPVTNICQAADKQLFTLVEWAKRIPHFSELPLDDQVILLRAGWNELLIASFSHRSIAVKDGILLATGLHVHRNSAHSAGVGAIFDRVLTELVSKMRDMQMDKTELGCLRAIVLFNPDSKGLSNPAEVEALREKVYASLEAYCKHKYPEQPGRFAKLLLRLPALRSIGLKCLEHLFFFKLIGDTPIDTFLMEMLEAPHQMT
Outline: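 GeneBLAzer RXR-alpha-UAS-bla HEK 293T cells in medium with 2% charcoal-stripped FBS, pre-incubated 5 hr at 37 C, then exposed to compounds 16 hr. Beta-lactamase reporter read by FRET substrate, 2 hr room temperature, 460/530 nm emission.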

[2] = qHTS assay to identify small molecule agonists of the RXR signaling pathway - cell viability counter screen (AID 1159529); note: nearly all actives have a fitted effect of over 50% in size; note: potency is the fitted concentration of half-maximal effect
Outline: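 RXR-alpha-UAS-bla HEK 293T cells in medium with 2% charcoal-stripped FBS were preincubated 5 hr, then exposed to compounds for 16 hr at 37 C. Viability was read as CellTiter-Glo luminescence after 30 min at room temperature.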

[3] = qHTS assay to identify small molecule antagonists of the retinoid acid receptor (RAR) signaling pathway - cell viability counter screen (AID 1159551); note: nearly all actives have a fitted effect of over 35% in size; note: potency is the fitted concentration of half-maximal effect
Outline: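 Luminescent ATP quantitation (CellTiter-Glo) gave cell viability in C3RL4 cells exposed to test chemicals for 6 h at 37 C alongside 1 uM final retinol.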

[4] = qHTS assay to identify small molecule antagonists of the retinoic acid receptor (RAR) signaling pathway (AID 1159552; note: nearly all actives have a fitted effect of over 50% in size; note: potency is the fitted concentration of half-maximal effect)
Outline: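 RARE-luc C3RL4 cells; cpds + 1 uM (final) retinol, 6 hr, 37 C/5% CO2; luciferase reagent, 30 min RT, luminescence readout. Inhibitors of retinol-driven signal scored.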

[5] = qHTS assay to identify small molecule agonists of the retinoic acid receptor (RAR) signaling pathway (AID 1159553)
Outline: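 Luminescence from a RARE-driven luciferase reporter in C3RL4 cells served as the read-out, measured after 30 min with detection reagent at room temperature. Compounds in DMSO were applied for 6 hr at 37 C following overnight seeding.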

[6] = qHTS assay to identify small molecule antagonists of the estrogen related receptor (ERR) signaling pathway (AID 1224819;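 note: luminescence from an ERR-driven luciferase reporter measured with One-Glo reagent; series mostly up to about 46 µM; nearly all actives have a fitted effect of over 50% in size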)
Outline: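 Seed ERR cells 2,000/well; rest 6 h at 37 C/5% CO2; pin compounds in DMSO; incubate 18 h at 37 C; add One-Glo; wait 30 min at room temperature; measure luminescence.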

[7] = qHTS assay to identify small molecule agonists of the estrogen related receptor (ERR) signaling pathway (AID 1224820)
Outline: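 ERR reporter cell line (from NTP), 2,000 cells/well, incubated 6 h before compound addition, then 18 h at 37 C. Luminescence measured 30 min after One-Glo reagent at room temperature.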

[8] = test system: estrogen-related receptor alpha (ERRalpha) with PGC-1alpha coactivator, human; test: qHTS assay to identify small molecule antagonists of the estrogen related receptor signaling pathway with the pleiotropic PPARgamma coactivator (PGC) (AID 1224821; calls by dose curve;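 note: series mostly up to about 46 µM; lower luminescence signal means antagonism of PGC/ERR signalling; nearly all actives have a fitted effect of over 50% in size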)
Outline: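 PGC/ERR reporter cell line, plated 6 h before compound addition, then exposed 18 h at 37 °C. Luciferase activity read by luminescence 30 min after One-Glo addition; decrease indicates antagonism.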

[9] = qHTS assay to identify small molecule antagonists of the estrogen related receptor (ERR) signaling pathway - cell viability counter screen (AID 1224818);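 note: series mostly up to about 46 µM; viability measured after 17.5 h of compound exposure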
Outline: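 Multiplexed counter screen to separate cytotoxic compounds from true ERR modulators. ERR cells received DMSO-dissolved compounds after a 6 h pre-incubation, were exposed 17.5 h at 37 C, then assayed with CellTiter-Fluor fluorescence.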

[10] = qHTS assay to identify small molecule antagonists of the estrogen related receptor signaling pathway with the pleiotropic PPARgamma coactivator (PGC) cell viability counter screen (AID 1224822;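 note: series mostly up to about 46 µM; viability read after 17.5 h compound exposure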)
Outline: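 Cells: PGC/ERR, 2,000/well, 1536-well format. Pre-incubation 6 h, 37 C/5% CO2. Compound exposure 17.5 h, 37 C. Detection: CellTiter-Fluor, 30 min, fluorescence.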

With `CCC1(CC)C(=O)C=CNC1=O` the Potency [1] was “inactive”, the Potency [2] was “inactive” and the Potency [3] was “inactive”. The Potency [4] was “inactive” and the Potency [5] was “inactive”.
For `CN1COCN(Cc2cnc(Cl)s2)/C1=N\[N+](=O)[O-]`, the Potency [1] was “inactive”, the Potency [2] was “inactive” and the Potency [3] was “inactive”. The Potency [4] was “inactive” and the Potency [5] was “inactive”.
For `CCNc1nc(NCC)nc(SC)n1`, the Potency [1] was “inactive”, the Potency [2] was “inactive” and the Potency [3] was “inactive”. The Potency [4] was “inactive” and the Potency [5] was “inactive”.
For `O=P(O)(O)CN(CP(=O)(O)O)CP(=O)(O)O`, the Potency [1] was “inactive”, the Potency [2] was “inactive” and the Potency [3] was “inactive”. The Potency [4] was “inactive” and the Potency [5] was “inactive”.
With `CCCOc1nn(C(=O)NS(=O)(=O)c2ccccc2C(=O)OC)c(=O)n1C` the Potency [1] was “inactive”, the Potency [2] was “inactive” and the Potency [3] was “inactive”. For the same compound, the Potency [4] was “inactive” and the Potency [5] was “inactive”.
In the case of `CS(=O)(=O)Cl`, the Potency [1] was “inactive”, the Potency [2] was “inactive” and the Potency [3] was “inactive”. The Potency [4] was “inactive” and the Potency [5] was “inactive”.
For `N#CN=C1SCCN1Cc1ccc(Cl)nc1`, the Potency [1] was 38.9 µM (active), the Potency [2] was “inactive” and the Potency [3] was “inactive”. For the same compound, the Potency [4] was “inactive” and the Potency [5] was “inactive”.
In the case of `CCOP(=S)(OCC)Oc1ccc(Cl)cc1Cl`, the Potency [1] was “inactive”, the Potency [2] was “inactive” and the Potency [3] was “inactive”. The Potency [4] was “inactive” and the Potency [5] was “inactive”.
For `OP(O)c1ccccc1`, the Potency [1] was “inactive”, the Potency [2] was “inactive” and the Potency [3] was “inactive”. The Potency [4] was “inactive” and the Potency [5] was “inactive”.
With `O=C1C2CC=CCC2C(=O)N1SC(Cl)(Cl)Cl` (configuration not stated) the Potency [1] was “inactive”, the Potency [2] was “inactive and 24.1 µM (active)” and the Potency [3] was “inactive and 26.9 µM (active)”. For the same compound, the Potency [4] was “inactive and 5.36 µM (active)” and the Potency [5] was “inactive”.
In the case of `Cc1ccc(S(=O)(=O)N[C@@H](CCCCN)C(=O)CCl)cc1`, the outcome [6] was “inactive” and the outcome [7] was “inactive”.
In the case of `CCCN1CCC[C@@H]2Cc3nc(N)ncc3C[C@H]21`, the outcome [6] was “inactive”, the outcome [7] was “inactive” and the outcome [8] was “inactive”.
With `CC(C)(N)Cc1ccccc1Cl` the Potency [1] was “inactive”, the Potency [3] was “inactive” and the Potency [4] was “inactive”. For the same compound, the Potency [5] was “inactive”.
With `CC[C@@H](CO)NC(=O)[C@@H]1C=C2c3cccc4[nH]cc(c34)C[C@H]2N(C)C1` the Potency [1] was “inactive”, the Potency [3] was “inactive” and the Potency [4] was “inactive”. The outcome [9] was “inactive”, the outcome [6] was “inactive” and the outcome [7] was “inactive”. The outcome [8] was “inactive” and the outcome [10] was “inactive”.
For `CC(Cc1ccccc1)NCCCCl` (configuration not stated), the Potency [1] was “inactive”, the Potency [3] was “inactive” and the Potency [4] was “inactive”. For the same compound, the Potency [5] was “inactive”.
In the case of `CCC1(c2ccccc2)CCC(=O)NC1=O` (configuration not stated), the Potency [1] was “inactive”, the Potency [3] was “inactive” and the Potency [4] was “inactive”. The Potency [5] was “inactive”.
In the case of `O=P(O)(O)c1ccccc1`, the Potency [1] was “inactive”, the Potency [3] was “inactive” and the Potency [4] was “inactive”. The Potency [5] was “inactive”.
In the case of `CN1C(=O)COc2c(C(=O)NC3CN4CCC3CC4)cc(Cl)cc21` (configuration not stated), the Potency [1] was “inactive”, the Potency [3] was “inactive” and the Potency [5] was “inactive”.
In the case of `CCC(C(N)=O)N1CCCC1=O` (configuration not stated), the Potency [1] was “inactive”, the Potency [3] was “inactive” and the Potency [4] was “inactive”. The Potency [5] was “inactive”.
In the case of `C[C@]12C=CC(=O)C=C1CC[C@@H]1[C@@H]2CC[C@@]2(C)[C@H]1CC[C@]2(C)O`, the Potency [1] was “inactive”, the Potency [3] was “inactive” and the Potency [4] was “inactive”. For the same compound, the Potency [5] was “inactive”.
In the case of `O=C(Cl)C(Cl)Cl`, the Potency [1] was “inactive”, the Potency [3] was “inactive” and the Potency [4] was “inactive”. The Potency [5] was “inactive”.
In the case of `CCN[C@H](C)Cc1cccc(C(F)(F)F)c1`, the Potency [2] was “inactive”, the Potency [3] was “inactive” and the Potency [4] was “inactive”.
With `CC1=C2[C@H]3OC(=O)[C@@H](C)[C@@H]3CC[C@@]2(C)C=CC1=O` the Potency [1] was “inactive”, the Potency [3] was “inactive” and the Potency [4] was “inactive”. For the same compound, the Potency [5] was “inactive”.
In the case of `C[C@H](CN1CCOCC1)C(C(=O)N1CCCC1)(c1ccccc1)c1ccccc1`, the Potency [1] was “inactive”, the Potency [3] was “inactive” and the Potency [5] was “inactive”.
In the case of `COC[C@@H](NC(C)=O)C(=O)NCc1ccccc1`, the Potency [2] was “inactive”, the Potency [3] was “inactive” and the Potency [4] was “inactive”.
